The results in this text go back to the supplement of paper PMC4894684.

Structures can show the parent of a compound that is named as a salt. ± gives the standard deviation of the averaged measurements. A value given as a limit tells only on which side of the number the result lay.

This assay deals with Toxoplasma gondii RH (in HFF). Kind of assay: parasite growth relative to the screen mean (all compounds = 100%); higher = less inhibition of parasite growth. Particulars: 5 µM; 72 h; oxygen 21 %. In outline:
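Growth values are relative to the mean of the whole screen and averaged over duplicate screens, with all compounds together set to 100%. Parasites (RH β-Gal–GFP Toxoplasma, MOI 1:5) were added within 2 h of pinning compounds at 5 µM final onto confluent human foreskin fibroblasts and grown 72 h at 21% O2. Parasite number came from CPRG β-Gal readings against in-plate standard curves.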
In the case of `Cn1cnnc1Sc1c([N+](=O)[O-])ncn1C`, the parasite growth was 131 ± 11%. Compound `CCc1ccc2c(-c3cccc(Cl)c3)nc(=O)n(CC)c2n1` yielded a parasite growth of 152 ± 17%.

Consider `c1ccc(C(NCc2cccnc2)(c2ccccc2)c2ccccc2)cc1`, for which the parasite growth amounted to 48.8 ± 13%. With `Cc1cc(C(=O)O)sc1C(N)C(=O)O` (stereo not drawn), the parasite growth came to 126 ± 5.2%. As to `O=C1c2ccccc2C(Cc2ccncc2)(Cc2ccncc2)c2ccccc21` [XE 991 dihydrochloride], the parasite growth is 34.3 ± 6.2%. As for `CN(C)[C@@H]1CCc2[nH]c3ccc(NC(=O)c4ccc(F)cc4)cc3c2C1`, the parasite growth was determined as 124 ± 19%. In the case of `CC(CCc1ccc(O)cc1)NCCc1ccc(O)c(O)c1` (stereo not drawn) [Dobutamine hydrochloride] it was 176 ± 7.3%; in that of `CCc1cc2c(c(CC)n1)CCC(=O)N2Cc1ccc(-c2ccccc2-c2nn[nH]n2)cc1` [ZD 7155 hydrochloride], 91.1 ± 57%. Consider `Nc1nc2c(nc(Br)n2[C@@H]2O[C@@H]3COP(=O)(O)O[C@H]3[C@H]2O)c(=O)[nH]1` [8-Bromo-cGMP, sodium salt], for which the parasite growth was determined as 133 ± 26%.

In turn, `N#Cc1c(O)c2c(-c3ccc(-c4ccccc4O)cc3)csc2[nH]c1=O` had a parasite growth of 131 ± 14%.

For `CC1=C(CC(=O)O)c2cc(F)ccc2/C1=C\c1ccc([S+](C)[O-])cc1` (stereo not drawn) [Sulindac], the parasite growth stood at 183 ± 34%. Consider `COc1cc(Br)c(S(=O)(=O)Nc2ccc(Cl)c(O[C@@H]3CCN(C)C3)c2)cc1OC`, for which the parasite growth came to 57.1 ± 16%. The compound `NCCCCNCCCN` [Spermidine trihydrochloride] came in with a parasite growth of 90.6 ± 7.8%. With `COc1ccccc1C1(O)CCN(CCCn2c3ccccc3c3ccccc32)CC1` [NNC 05-2090 hydrochloride], the parasite growth was less than 0%.

The compound `c1ccc(CN(CC2=NCCN2)c2ccccc2)cc1` [Antazoline hydrochloride] yielded a parasite growth of 114 ± 25%. Take `O=C(Nc1ccccc1)C12CC1C(=NO)c1ccccc1O2` (stereo not drawn): the parasite growth came out at 77.3 ± 29%. In turn, `O=C(O)C(=O)O.[NH-][C@@H]1CCCC[C@H]1[NH-].[Pt+2]` [Oxaliplatin] had a parasite growth of 143 ± 2.5%. In the case of `c1ccc(-c2n[nH]c3c2oc2ccccc23)cc1` it was 103 ± 32%; in that of `CC(CCCCC(=O)Nc1ccc(C(F)(F)F)cc1)NCCc1cnc[nH]1` (stereo not drawn) [HTMT dimaleate], 95.1 ± 7.2%; in that of `CCCn1c(=O)c(C)cn2nc(N)nc12`, 145 ± 2.1%. `CN(Cc1cnc2nc(N)nc(N)c2n1)c1ccc(C(=O)N[C@@H](CCC(=O)O)C(=O)O)cc1` [Methotrexate] registered a parasite growth of 161 ± 27%.

`CC[N+](C)(CC)CC(=O)Nc1c(C)cccc1C` [N-Methyllidocaine iodide] registered a parasite growth of 119 ± 24%.

On to `Nc1nc2c(ncn2COCCO)c(=O)[nH]1` [Acyclovir], for which the parasite growth amounted to 124 ± 28%. `CC1(C(=O)O)NCCc2cc(O)c(O)cc21` (stereo not drawn) [Salsolinol-1-carboxylic acid] yielded a parasite growth of 104 ± 22%. Compound `N[C@@H](Cc1cc(-c2ccc(Cl)cc2Cl)cc(CP(=O)(O)O)c1O)C(=O)O` registered a parasite growth of 127 ± 26%. In turn, `CNC(=C[N+](=O)[O-])NCCSCc1ccc(CN(C)C)o1` [Ranitidine hydrochloride] came in with a parasite growth of 94.7 ± 18%. Take `COc1cc2nc(N3CCN(C(=O)c4ccco4)CC3)nc(N)c2cc1OC` [Prazosin hydrochloride]: the parasite growth turned out to be 73.4 ± 17%. Regarding `C[C@@H](CN1CCC(Cc2ccccc2)CC1)[C@@H](O)c1ccc(O)cc1` [Ro 25-6981 maleate], the parasite growth was 121 ± 23%. With `c1ccc2oc(C3=NCCN3)cc2c1` [2-BFI hydrochloride], the parasite growth is 109 ± 12%. Regarding `NC(N)=NC(N)=Nc1cccc(Cl)c1` [m-Chlorophenylbiguanide hydrochloride], the parasite growth amounted to 133 ± 15%.

Compound `O=[N+]([O-])c1cc2nc(O)c(O)nc2cc1[N+](=O)[O-]` registered a parasite growth of 91.7 ± 27%. In the case of `O=c1cc(N2CCNCC2)oc2c(-c3ccccc3)cccc12` it was 150 ± 30%; in that of `CN(C)C(=O)C(=O)c1cn(C)c2cc(Cl)c(C(=O)N3CCC(Cc4ccc(F)cc4)CC3)cc12`, 140 ± 28%.

Turning to `Cc1cccc(CCN2CCC(C(=O)c3ccc(NS(C)(=O)=O)cc3)CC2)n1` [E-4031 dihydrochloride], the parasite growth was determined as 150 ± 13%. For `N#C/C(=C(/N)Sc1ccc(N)cc1)c1ccccc1C(F)(F)F`, the parasite growth is 113 ± 29%.

The compound `NC(=O)c1ccc(-c2nc(-c3ccccn3)c(-c3ccc4c(c3)OCO4)[nH]2)cc1` registered a parasite growth of 36.2 ± 32%.

As to `Nc1nc(F)nc2c1ncn2[C@@H]1O[C@H](CO)[C@@H](O)[C@@H]1O` [Fludarabine], the parasite growth was 102 ± 10%. Compound `CC(C)NC[C@@H](O)COc1cccc2ccccc12` [(R)-(+)-Propranolol hydrochloride] came in with a parasite growth of 87.15 ± 0.86%.
